Reference: PubChem BioAssay (NCI)
Compounds without any hit were thinned out: in the full panel of roughly 83,000, 20% have a hit.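 Negative percent growth values reflect cell death: -40 means 40% of the cells present at the start died, and -100 means all died.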 Values without a mark were called inactive. The source made the active and inactive calls. The calls were made as follows: active = growth percent below 10; inactive = the rest.

tested on: NCI-H460 lung; test: NCI-60 one-dose screen, 48 h (100 = growth as untreated, 0 = no growth, -100 = all killed); details: 10 µM

Compound | growth
Cc1ccc(NC(=O)c2ccc(-n3c(=O)[nH]c4ccccc4c3=O)cc2)cc1 | 86.3%
CC(=C(c1ccc(OCCN2CCCCC2)cc1)c1ccc(OCCN2CCCCC2)cc1)c1ccccc1 | 41.6%
CCCCCc1ccc(S(=O)(=O)N(C(C)=O)c2cc(-c3csc(N(C)C(C)=O)n3)ccc2N2CCN(C)CC2)cc1 | -41.6% (active)
COc1cc2c3c(n(CCCNC(C)C)c(=O)c2cc1OC)-c1nc2c(cc1C3=O)OCO2 | -74.2% (active)

tested on: HOP-92 NSCLC; test: as above; details: 10 µM

Compound | growth
O=C(NO)c1ccc(Cn2ccc3c(Nc4ccccc4)ncnc32)cc1 | -16.3% (active)
N#Cc1ccc(-c2nn(-c3ccc(C(=O)O)cc3)cc2CNc2cccc(Br)c2)cc1 | 56.5%
O=C(c1ccc(Cl)cc1)C1[C@H](c2ccccc2Br)[C@@H](c2ccccc2)NC12C(=O)Nc1ccccc12 (some centres not stated) | 14%
CC1(C)CC[C@]2(C(=O)Nc3ccccc3)CC[C@]3(C)C(=CC[C@@H]4[C@@]5(C)CC[C@H](N)C(C)(C)[C@@H]5CC[C@]43C)[C@H]2C1 | 70.2%
CC(=C(c1ccc(OCCCN(C)C)cc1)c1ccc(OCCCN(C)C)cc1)c1ccccc1 | -76.4% (active)
Cc1ccc(/C=C/C(=O)c2ccc(S(=O)(=O)NCCNc3nc(Nc4ccc(F)cc4)nc(N(C)C)n3)cc2)cc1 | -18.2% (active)
COc1ccc(C(=O)Nc2sc3c(c2C#N)CCC(=O)C3)cc1C(F)(F)F | -30.9% (active)
COc1ccc2nc(Cl)c(-c3cc(-c4ccccc4)nc(=S)[nH]3)cc2c1 | 54.1%
Cc1ccc(-c2cc(C(=O)N=Nc3c(O)[nH]c4ccccc34)c3ccccc3n2)cc1 | 21.6%
C#Cc1ccc(S(=O)(=O)Nc2cccc(-c3csc(NC(C)=O)n3)c2)cc1 | 42.5%
CC(C)C1=C[C@@]23CC[C@@H]4[C@](C)(CCC[C@]4(C)C(=O)NCc4ccccc4)[C@H]2C[C@@H]1[C@H]1C(=O)CCC(=O)[C@H]13 | 68.9%
COc1ccc(C(=O)NC(=S)N2CCN(c3ncnc4c3cnn4-c3ccccc3)CC2)cc1 | 32%
C[C@H]1[C@H](C)CC[C@]2(COC(=O)CCC(=O)NCC#CCN3CCNCC3)CC[C@]3(C)C(=CC[C@@H]4[C@@]5(C)CCCNC(C)(C)[C@@H]5CC[C@]43C)[C@H]12 | 14.4%
CC[C@@]1(O)C(=O)OCc2c1cc1n(c2=O)Cc2c-1nc1cc(F)c(C)c3c1c2[C@@H](N)CC3 | 15.1%
Cc1cccc2cc(-c3cc(-c4ccccc4)nc(=S)[nH]3)c(Cl)nc12 | 73.2%
Cc1ccc(CNC(=O)Cc2ccc3c(c2)CN(C2CCC(=O)NC2=O)C3=O)cc1 (configuration not stated) | -22.5% (active)
CONC[C@]1(C)C=C2C(=O)[C@](C)(O)C3(CC3)C(C)=C2[C@H]1O | -16.6% (active)
CC1(C)CC[C@]2(C(=O)N3CCOCC3)CC[C@]3(C)C(=CC[C@@H]4[C@@]5(C)CC[C@H](NCO)C(C)(C)[C@@H]5CC[C@]43C)[C@H]2C1 | -64.3% (active)
NS(=O)(=O)c1ccc(N=Nc2c(O)n(CC(=O)Nc3ccccc3Br)c3ccccc23)cc1 | 38.7%
CNC(=O)c1cccc(N2CCc3c2ccc(NC(=O)Nc2ccc(N4CCN(C)CC4)c(C(F)(F)F)c2)c3F)c1 | -83% (active)
O=C(NCCCCC(c1ccc(F)cc1)c1ccc(F)cc1)NCCCc1cccnc1 | 19.4%
CC(=O)Nc1ccc(-c2cn(-c3cccc(C(=O)Nc4ccc(Cl)c(C(F)(F)F)c4)c3)nn2)cn1 | -30.8% (active)
CCCS(=O)(=O)c1oc(-c2ccc(F)cc2)nc1S(=O)(=O)c1ccc(F)cc1 | -80.6% (active)
O=C(Cn1nc(-c2ccccc2)ccc1=O)NN1C(=O)c2ccccc2C1=O | 125%
CC(=O)NCC1=C(C)C=C2C(=O)[C@](C)(O)C3(CC3)C(C)=C21 | -14.1% (active)
CCN1CCN(Cc2ccc(C(=O)Nc3cccc(-c4cn(-c5ccc6oc(=O)ccc6c5)nn4)c3)cc2C(F)(F)F)CC1 | -18% (active)
CCOP(=O)(OCC)O[C@H]1CCC(=O)[C@@H]2[C@H]1[C@H]1C[C@@H]3[C@@]4(C)CCCC(C)(C(=O)OC)[C@@H]4CC[C@@]23C=C1C(C)C (some centres not stated) | 46.8%
O=C1Nc2ccc(F)cc2/C1=C/c1cccc(OCc2ccccn2)c1 | 26.5%
